# According to PubChem BioAssay AID1986 (Sanford-Burnham Center for Chemical Genomics, 2009):
# About 890 (0.31%) of roughly 290,000 compounds were called active. The sample holds actives, similar compounds and a random draw of the others, so the mix is not that of the screen. Rule as the data show it: active = inhibition mostly above about 52% (no sharp cut-off); inactive = mostly below about 76%.
# Experiment: inhibitors of HIV fusion peptide binding, primary screen, biochemical, uHTS, fluorescence dequenching (AID 1986)
# Details: cell-free peptide binding, 30 min, stronger effect = higher value
# [1] = measured here: repeat confirmation average inhibition, at 18.6 µM
SMILES,inhibition (at 20 µM),inhibition [1]
CS(=O)(=O)Nc1ccc(C(=O)Nc2ccc3c(c2)OCO3)cc1,-0.8% (inactive),
COCCNC(=O)C(c1ccc(F)cc1)N(Cc1ccco1)C(=O)CCC(=O)Nc1ccccn1 (stereo not drawn),-1.2% (inactive),
CC1=CC(=C(C#N)C#N)c2ccccc2N1C,146% (inactive),
CC1C/C(=C/c2cccs2)C(=O)/C(=C/c2cccs2)C1 (stereo not drawn),68.1% (active),
COc1ccc(CCNC(=O)C2CCC(=O)N(CC3CCCCC3)C2)cc1 (stereo not drawn),0.4% (inactive),
CC1(C)OC(=O)C(=Cc2ccc(-c3ccc(Cl)c(C(=O)O)c3)o2)C(=O)O1,36.9% (inactive),
CC(C)C(=O)NNC(=O)c1csc(-c2cccs2)n1,0% (inactive),
O=C(CN1c2ccccc2S(=O)(=O)c2ccccc21)NCc1ccccc1,-0.5% (inactive),
COc1ccccc1OCCNC(=O)C1CCCCC1,-0.2% (inactive),
CN(C)Cc1c(O)ccc2c1O/C(=C\C=C\c1ccccc1)C2=O,77.7% (active),124%
CC(NC(=O)c1ccc2c(c1)OCO2)c1ccccc1 (stereo not drawn),0.3% (inactive),
CCOc1cc([N+](=O)[O-])cc2c1C(=O)Nc1ccccc1O2,104% (active),57.4%
Cc1cccc(N=Nc2c(O)[nH]c3ccc(F)cc23)c1,95% (active),136%
CCCCCC(=O)NC(=S)Nc1ccc2oc(=O)ccc2c1,-0.3% (inactive),
O=c1[nH]c(-[n+]2ccccc2)c(/C=N/NC([S-])=Nc2ccccc2)s1,97.7% (inactive),27.6%
COc1ccc2c(c1)c(C(=O)N/N=C/c1cccc(Br)c1)c(C)n2C,0.5% (inactive),
CC(=O)C1=C(c2ccccc2)NC(=O)NC1c1cccs1 (stereo not drawn),0.1% (inactive),
C=CCOC(=O)CCC(=O)Nc1cc(OC)nc(OC)n1,-0.6% (inactive),
CC(C)[C@@H]1NC(=O)N(c2ccc(Oc3ccccc3)cc2)C1=O,-2.5% (inactive),
O=C(O)c1ccc(/C=C/c2nc3sc4c(c3c(=O)[nH]2)CCC4)cc1,33.6% (inactive),
CCOc1ccc(N(C(=O)c2snc(C(N)=O)c2N)C(CC)C(=O)NC2CCCC2)cc1 (stereo not drawn),1.8% (inactive),
COc1ccc(OC)c(NC(=O)CN(C)S(=O)(=O)c2ccc3nc(C)sc3c2)c1,-0.6% (inactive),

SMILES,inhibition (at 20 µM),inhibition [1]
COc1ccc(/C=N\NC(=O)c2ccccc2Br)cc1COc1c(F)c(F)cc(F)c1F,0.6% (inactive),
O=C(N/N=C/c1sc2ccccc2c1O)c1ccccc1,95% (active),
CN(C)c1ccc(/C=C2\CCC/C(=C\c3ccccc3)C2=O)cc1,80.8% (active),70.4%
O=C(Nc1ccncc1)Nc1ccc(F)c(Cl)c1,0.5% (inactive),
COC(=O)COc1ccc(C2Nc3c(Cl)ccc(C(=O)O)c3C3C=CCC32)cc1 (stereo not drawn),62.9% (active),
O=C(Nc1ccc([N+](=O)[O-])cc1)N1CCCCCC1,-1.7% (inactive),
NC1=CC(=O)c2cccc3cccc1c23,64% (active),63.9%
O=C(NCCSCc1c(F)cccc1Cl)c1ccco1,-1.3% (inactive),
CN(C)c1ccc(/C=N/N(CCC#N)C2=NS(=O)(=O)c3ccccc32)cc1,69.3% (active),64.2%
CCOc1cc(/C=C2\C(=N)N3N=C(N4CCCCC4)SC3=NC2=O)ccc1OC(=O)c1ccco1,20.5% (inactive),
CC(C)C1/C(=N/O)CC(c2ccccc2)NC1c1ccccc1 (stereo not drawn),0% (inactive),
O=C1/C(=C/c2cccnc2)Sc2ccccc21,9.2% (inactive),
COc1ccc2sc(C)[n+](C)c2c1,-2.6% (inactive),
Cc1ccc(C(=O)NCC(c2ccc(F)cc2)N2CCOCC2)cc1 (stereo not drawn),-1.6% (inactive),
CCOC(=O)C1=C(N)n2c(s/c(=C\c3cccs3)c2=O)=C(C(=O)OCC)C1c1cccs1 (stereo not drawn),3.8% (inactive),
O=C(Nc1c2c(nn1-c1ccc([N+](=O)[O-])cc1)CS(=O)(=O)C2)C1CC1,0.9% (inactive),
Cc1cc(C)n(-c2nc3ccccc3c(=O)n2OCC(=O)OCc2ccccc2)n1,-0.4% (inactive),
Oc1ccc2ccccc2c1C=Nc1ccccc1Br,0.3% (inactive),
N/C(=N\NC(=O)c1ccccc1Cl)c1cc2ccccc2oc1=O,0.3% (inactive),
COC/C=C/C1=CC2=CC(=O)C(C)(OC(=O)CCC(=O)OC)C(=O)C2=CO1 (stereo not drawn),45% (inactive),
Cc1cc(C)nc(SCc2nc(N)nc(-c3ccccc3O)n2)n1,-1.6% (inactive),
COc1cc(/C=C2\C(=O)ON=C2c2ccccc2)cc(Br)c1O,63.3% (active),106%

SMILES,inhibition (at 20 µM),inhibition [1]
Cc1ccc(/C=N/NC(=O)c2cc3c(ccc4ccccc43)o2)o1,-1.7% (inactive),
COc1cc(/C=C2/C(=O)NN(c3ccccc3)C2=O)cc(Br)c1O,34.5% (inactive),
COc1ccccc1N1C(=O)C2C(C(=O)c3ccccc3)=NN(c3ccccc3)C2C1=O (stereo not drawn),72.1% (inactive),33.6%
O=[N+]([O-])c1cccc(S(=O)(=O)c2ccc(N3CCCCC3)c([N+](=O)[O-])c2)c1,2.4% (inactive),
COC(=O)c1cc(N2CCNCC2)nc2ccccc12,6.8% (inactive),
COc1cc(/C=C2\C(=O)NN(c3ccccc3)C2=O)cc([N+](=O)[O-])c1O,32.8% (inactive),
Nc1ccc2nc(SCc3ccc([N+](=O)[O-])cc3)sc2c1,1.8% (inactive),
Cc1cc(C2C(C#N)=C(N)SC(N)=C2C#N)c(C)s1,51.9% (active),68.2%
CC1=CN2C(=N)/C(=C/c3ccc(C)o3)C(=O)N=C2S1,5.4% (inactive),
O=C(O)CCCCCN1C(=O)/C(=C\c2ccc(-c3ccc(Cl)cc3)o2)SC1=S,82.2% (active),
CC(=O)Nc1ccc(NC(=O)CC2Nc3cccc4cccc(c34)NC2=O)cc1 (stereo not drawn),67.6% (inactive),-1.4%
Cc1ccc(C(=O)OCC(=O)N(C)C2CCS(=O)(=O)C2)cc1[N+](=O)[O-] (stereo not drawn),-0.5% (inactive),
CCCCC[C@H](O)/C=C/[C@@H]1[C@@H](C/C=C\CCCC(=O)O)[C@H]2CO[C@@H]1C2,3.4% (inactive),
O=C(CSc1nc2ccccc2c(=O)n1Cc1ccco1)N1CCN(c2ccccc2)CC1,-4.4% (inactive),
CCCCC[C@H](O)/C=C/[C@H]1C=CC(=O)[C@@H]1C/C=C\CCCC(=O)O,52.4% (active),
Cc1ccc(S(=O)(=O)N/N=C\c2cc([N+](=O)[O-])ccc2Cl)cc1,2.5% (inactive),
Cc1ccc(C(=O)NCc2ccc3c(c2)OCO3)c(C)c1,0.4% (inactive),
O=C(NC1CCCC1)C(c1cccs1)N(C(=O)c1csnn1)c1ccccc1F (stereo not drawn),0.9% (inactive),
Cc1ccc(/C=C(\C#N)C(=O)NC(C)C)o1,1.4% (inactive),
COC(=O)C[n+]1cccc2ccccc21,78.3% (active),65.6%
COc1cc(/C=C(\C#N)C(=O)c2c[nH]c3ccccc23)cc(OC)c1O,62.6% (active),
CNC(=O)c1ccc(-c2cc(C(F)(F)F)nn2C)s1,-1.4% (inactive),

SMILES,inhibition (at 20 µM),inhibition [1]
NC(=O)NCc1cccc(Cl)c1,2.5% (inactive),
COC(=O)Cn1ncc(N2C3CC(CC(C)(C)C3)C2C)c(Cl)c1=O (stereo not drawn),1.1% (inactive),
Clc1cccc(CNCCCSc2ncccn2)c1,-1.9% (inactive),
N#C/C(=N\Nc1cccc([N+](=O)[O-])c1)C(=O)c1ccc(Br)cc1,63.4% (active),
O=C(O)c1cc(-c2ccc(/C=C3\NC(=O)N(c4ccccc4)C3=O)o2)ccc1Cl,32.2% (inactive),
COc1cc(/C=C2\SC(=O)NC2=O)ccc1Oc1ccc([N+](=O)[O-])cc1[N+](=O)[O-],63% (active),
CSc1nc2ccccc2n1CC(=O)Nc1ccc(C)c(C)c1,0.9% (inactive),
O=C(CC1Nc2cccc3cccc(c23)NC1=O)Nc1ccc(F)cc1 (stereo not drawn),59.6% (inactive),-0.8%
O=C(c1sc2ccccc2c1Cl)N1CCN(CCc2ccccn2)CC1,-0.9% (inactive),
Cc1ccc(-c2[nH]c(-c3ccc(C(=O)O)cc3)nc2-c2ccccc2)cc1,61.6% (inactive),27.3%
CCOC(=O)c1cnc2c(ccc3ccccc32)c1NCCN(C)C,-0.1% (inactive),
Cn1cccc1/C=C1\CC(C(C)(C)C)C/C(=C\c2cccn2C)C1=O (stereo not drawn),2.7% (inactive),
O=C(CCN1C(=O)S/C(=C/c2ccccc2)C1=O)Nc1ccc(C(=O)O)c(O)c1,29.4% (inactive),
COc1cc(N2CCCC2)c(OC)cc1/C=C(/C#N)c1cccc(F)c1,57.2% (active),
O=C(Nc1cccc2ncccc12)c1ccc(Cl)cc1,-1% (inactive),
N=C1S/C(=C\c2ccc(-c3cccc(Cl)c3)o2)C(=O)N1c1nccs1,68.1% (inactive),15.5%
COc1cc(/C=N/NC(N)=O)cc([N+](=O)[O-])c1O,-1.1% (inactive),
O=c1[nH]nc(SCc2ccccc2Cl)n1-c1ccc2c(c1)OCCO2,-1.4% (inactive),
COc1cc(/C=C2\C(=N)N3N=C(S(C)(=O)=O)SC3=NC2=O)ccc1OS(=O)(=O)c1ccc(C)cc1,76.5% (active),
Cn1cnnc1SCC(=O)Nc1ccc(Cl)cc1,1.9% (inactive),
COC(=O)c1ccccc1NC(=O)COC(=O)[C@H](C)NC(N)=O,-2.5% (inactive),
O=C1NC(=Nc2ccccc2Cl)S/C1=C\c1ccc(C(=O)O)cc1,26.9% (inactive),
